Compounds without any hit were thinned out: in the full panel of roughly 79,000, 15% have a hit. A number with no mark means an inactive call. Active and inactive are the calls of the source. Rule as the data show it: active = growth inhibition above about 70%; inactive = the rest.

A short description of experiment [1]: NCI Yeast Anticancer Drug Screen. Data for the rad50 strain (AID 155).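 Also: 0% = growth of vehicle-only cultures of the same strain.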 As to conditions: S. cerevisiae rad50 strain growth inhibition, active compounds read high. The gist of the method:
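DNA repair mutant yeast, compound exposure, growth read-out; inhibition is taken relative to vehicle.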

A short description of experiment [2]: NCI Yeast Anticancer Drug Screen. Data for the mec2-1 strain (AID 157). To be noted: S. cerevisiae mec2-1 strain, active compounds read high. The gist of the method:
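mec2-1 yeast strain, carrying an alteration in DNA damage repair or cell cycle control, was exposed to compounds; growth inhibition was measured relative to vehicle-treated controls.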

Experiment [3] can be described thus: NCI Yeast Anticancer Drug Screen. Data for the sgs1 mgt1 strain (AID 161).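 Also: 0% = growth of cultures given vehicle only.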 To be noted: S. cerevisiae sgs1 mgt1 strain, active compounds read high. The gist of the method:
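Yeast cells carrying a defined DNA-repair defect were exposed to test compounds. Growth inhibition was measured relative to vehicle-treated controls.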

The nature of experiment [4]: NCI Yeast Anticancer Drug Screen. Data for the cln2 rad14 strain (AID 165).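 Also: 0% = growth equal to vehicle treated cultures.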 To be noted: S. cerevisiae cln2 rad14 strain, active compounds read high. The gist of the method:
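Yeast carrying cln2 and rad14 alterations (cell cycle control and DNA damage repair) were exposed to compounds. Growth inhibition was measured against vehicle-treated controls.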

Experiment [5] can be described thus: NCI Yeast Anticancer Drug Screen. Data for the bub3 strain (AID 167). As to conditions: S. cerevisiae bub3 mutant strain, active compounds read high. The gist of the method: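 In this screen, a yeast mutant lacking normal mitotic checkpoint function is challenged with compound. Relative growth versus vehicle gives the inhibition value.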
Experiment [6] is described as follows: NCI Yeast Anticancer Drug Screen. Data for the mlh1 rad18 strain (AID 175). As to conditions: S. cerevisiae mlh1 rad18 strain growth inhibition, active compounds read high. The gist of the method: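 Growth inhibition of the yeast strain was measured after compound exposure and expressed relative to vehicle-treated controls. The strain carries defined defects in DNA damage repair.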

The mark [7] stands for this setting: at 5.0 µM (retest, dose inferred, filed as 0.5).
Where [8] appears, read: at 50.0 µM (retest, dose inferred, filed as 5.0).

In the case of `Cc1ccc(O)c(Cc2ccc(Cl)cc2)c1`, the growth inhibition in experiment [1] (setting [7]) is -146%; in experiment [1] (setting [8]), 97% (active); in experiment [1] (at 50.0 µM) it was 74.7% (active); in experiment [2] (setting [7]) it was -54%; in experiment [2] (setting [8]) it was 99% (active); in experiment [2] (at 50.0 µM), 99.8% (active). For the same compound, the growth inhibition was -56% in experiment [3] (setting [7]); 99% (active) in experiment [3] (setting [8]); 64.3% in experiment [3] (at 50.0 µM); -80% in experiment [4] (setting [7]); 99% (active) in experiment [4] (setting [8]); 99.5% (active) in experiment [4] (at 50.0 µM). Also, the growth inhibition was -76% in experiment [5] (setting [7]); 98% (active) in experiment [5] (setting [8]); 99.6% (active) in experiment [5] (at 50.0 µM); -119% in experiment [6] (setting [7]); 96% (active) in experiment [6] (setting [8]); 99.6% (active) in experiment [6] (at 50.0 µM).
On to `CCc1cccc(C)c1NC(=O)C(=O)C(C#N)c1ccc(C)cc1` (stereo not given), for which the growth inhibition in experiment [1] (setting [7]) was -3%; in experiment [1] (setting [8]), 27%; in experiment [1] (at 50.0 µM) it was 28.5%; in experiment [2] (setting [7]), 0%; in experiment [2] (setting [8]), 5%; in experiment [2] (at 50.0 µM) it was 13.2%. For the same compound, the growth inhibition is -25% in experiment [3] (setting [7]); -1% in experiment [3] (setting [8]); 17.9% in experiment [3] (at 50.0 µM); 8% in experiment [4] (setting [7]); 18% in experiment [4] (setting [8]); 13.7% in experiment [4] (at 50.0 µM). Moreover, the growth inhibition in experiment [5] (setting [7]) was -4%; in experiment [5] (setting [8]), 39%; in experiment [5] (at 50.0 µM), 16.1%; in experiment [6] (setting [7]), 13%; in experiment [6] (setting [8]), 24%; in experiment [6] (at 50.0 µM), 23.9%.
Regarding `O=C(SCCCc1ccccc1)c1cc([N+](=O)[O-])cc([N+](=O)[O-])c1`, the growth inhibition was 98% (active) in experiment [1] (setting [7]); 87% (active) in experiment [1] (setting [8]); 75.7% (active) in experiment [1] (at 50.0 µM); 100% (active) in experiment [2] (setting [7]); 98% (active) in experiment [2] (setting [8]); 66.3% in experiment [2] (at 50.0 µM). Moreover, the growth inhibition in experiment [3] (setting [7]) is 99% (active); in experiment [3] (setting [8]), 94% (active); in experiment [3] (at 50.0 µM) it was 85.8% (active); in experiment [4] (setting [7]) it was 94% (active); in experiment [4] (setting [8]), 89% (active); in experiment [4] (at 50.0 µM), 78.6% (active). Besides, the growth inhibition in experiment [5] (setting [7]) is 98% (active); in experiment [5] (setting [8]), 98% (active); in experiment [5] (at 50.0 µM), 66%; in experiment [6] (setting [7]), 98% (active); in experiment [6] (setting [8]), 94% (active); in experiment [6] (at 50.0 µM), 76.6% (active).
For `O=C1CCCC1C(=O)OC1CCCC1` (stereo not given), the growth inhibition is 42% in experiment [1] (setting [7]); 13% in experiment [1] (setting [8]); -7.55% in experiment [1] (at 50.0 µM); 13% in experiment [2] (setting [7]); 4% in experiment [2] (setting [8]); -15% in experiment [2] (at 50.0 µM). Besides, the growth inhibition is 7% in experiment [3] (setting [7]); 2% in experiment [3] (setting [8]); -18.6% in experiment [3] (at 50.0 µM); 14% in experiment [4] (setting [7]); 3% in experiment [4] (setting [8]); 48.5% in experiment [4] (at 50.0 µM). Besides, the growth inhibition in experiment [5] (setting [7]) is 24%; in experiment [5] (setting [8]), 0%; in experiment [5] (at 50.0 µM), -19.3%; in experiment [6] (setting [7]), 14%; in experiment [6] (setting [8]), 0%; in experiment [6] (at 50.0 µM), -11.4%.
Consider `CCCCCCCCCCCCCCCC(=O)N1CC[N+](C)(C)CC1`, for which the growth inhibition in experiment [1] (setting [7]) was 34%; in experiment [1] (setting [8]), 99% (active); in experiment [1] (at 50.0 µM), 99.3% (active); in experiment [2] (setting [7]), 5%; in experiment [2] (setting [8]) it was 100% (active); in experiment [2] (at 50.0 µM) it was 99.6% (active). For the same compound, the growth inhibition in experiment [3] (setting [7]) was 73% (active); in experiment [3] (setting [8]), 99% (active); in experiment [3] (at 50.0 µM), 60%; in experiment [4] (setting [7]), 5%; in experiment [4] (setting [8]), 99% (active); in experiment [4] (at 50.0 µM), 98.2% (active). Besides, the growth inhibition in experiment [5] (setting [7]) was 16%; in experiment [5] (setting [8]), 99% (active); in experiment [5] (at 50.0 µM) it was 99.2% (active); in experiment [6] (setting [7]), -34%; in experiment [6] (setting [8]), 99% (active); in experiment [6] (at 50.0 µM), 99.5% (active).
As to `CCCCCCCCCCCCCC1=NCC(C)(C)N1`, the growth inhibition in experiment [1] (setting [7]) is 83% (active); in experiment [1] (setting [8]), 100% (active); in experiment [1] (at 50.0 µM), 99.2% (active); in experiment [2] (setting [7]), 85% (active); in experiment [2] (setting [8]), 100% (active); in experiment [2] (at 50.0 µM), 97.3% (active). Further, the growth inhibition is 91% (active) in experiment [3] (setting [7]); 100% (active) in experiment [3] (setting [8]); 99.7% (active) in experiment [3] (at 50.0 µM); 66% in experiment [4] (setting [7]); 99% (active) in experiment [4] (setting [8]); 97.8% (active) in experiment [4] (at 50.0 µM). The growth inhibition in experiment [5] (setting [7]) was 89% (active); in experiment [5] (setting [8]), 100% (active); in experiment [5] (at 50.0 µM), 99.7% (active); in experiment [6] (setting [7]), 82% (active); in experiment [6] (setting [8]), 100% (active); in experiment [6] (at 50.0 µM) it was 99.5% (active).
On to `CCN(CC)Cc1cc(Nc2c3ccccc3nc3c4ccccc4n(C)c23)ccc1O`, for which the growth inhibition in experiment [1] (setting [7]) was 0%; in experiment [1] (setting [8]), 23%; in experiment [1] (at 50.0 µM) it was 74.2% (active); in experiment [2] (setting [7]), 2%; in experiment [2] (setting [8]) it was -4%; in experiment [2] (at 50.0 µM), 16.2%. Also, the growth inhibition in experiment [3] (setting [7]) is -10%; in experiment [3] (setting [8]), 9%; in experiment [3] (at 50.0 µM) it was 30.2%; in experiment [4] (setting [7]) it was 0%; in experiment [4] (setting [8]), 0%; in experiment [4] (at 50.0 µM), -1.6%. For the same compound, the growth inhibition in experiment [5] (setting [7]) was -6%; in experiment [5] (setting [8]), 13%; in experiment [5] (at 50.0 µM), 55.3%; in experiment [6] (setting [7]) it was -10%; in experiment [6] (setting [8]), 0%; in experiment [6] (at 50.0 µM), 42.9%.
`COc1ccc(-c2c3ccccc3[n+](-c3ccccc3)c3ccccc23)cc1`: the growth inhibition is 98% (active) in experiment [1] (setting [7]); 99% (active) in experiment [1] (setting [8]); 99.6% (active) in experiment [1] (at 50.0 µM); 99% (active) in experiment [2] (setting [7]); 100% (active) in experiment [2] (setting [8]); 99.5% (active) in experiment [2] (at 50.0 µM). Further, the growth inhibition is 99% (active) in experiment [3] (setting [7]); 100% (active) in experiment [3] (setting [8]); 99.5% (active) in experiment [3] (at 50.0 µM); 96% (active) in experiment [4] (setting [7]); 99% (active) in experiment [4] (setting [8]); 99.2% (active) in experiment [4] (at 50.0 µM). For the same compound, the growth inhibition is 99% (active) in experiment [5] (setting [7]); 99% (active) in experiment [5] (setting [8]); 99.2% (active) in experiment [5] (at 50.0 µM); 99% (active) in experiment [6] (setting [7]); 99% (active) in experiment [6] (setting [8]); 99.3% (active) in experiment [6] (at 50.0 µM).
`CC(=O)OC(C)C1C2=C(C(=O)CC1(C)O)C(=O)c1c(ccc(-c3ccc4c(c3O)C(=O)C3=C(C4=O)C(C(C)OC(C)=O)C(C)(O)CC3=O)c1O)C2=O` (stereo not given): the growth inhibition is 21% in experiment [1] (setting [7]); 94% (active) in experiment [1] (setting [8]); 72.8% (active) in experiment [1] (at 50.0 µM); 10% in experiment [2] (setting [7]); 95% (active) in experiment [2] (setting [8]); 79.6% (active) in experiment [2] (at 50.0 µM). Moreover, the growth inhibition in experiment [3] (setting [7]) was 44%; in experiment [3] (setting [8]) it was 86% (active); in experiment [3] (at 50.0 µM), 76.5% (active); in experiment [4] (setting [7]), 12%; in experiment [4] (setting [8]), 67%; in experiment [4] (at 50.0 µM), 70.8% (active). Further, the growth inhibition in experiment [5] (setting [7]) is 13%; in experiment [5] (setting [8]), 85% (active); in experiment [5] (at 50.0 µM), 70.7% (active); in experiment [6] (setting [7]), 28%; in experiment [6] (setting [8]), 94% (active); in experiment [6] (at 50.0 µM), 76.7% (active).
With `CCOC(=O)C1=C(c2ccccc2)c2ccccc2OC1C(=O)O` (stereo not given), the growth inhibition in experiment [1] (setting [7]) is 8%; in experiment [1] (setting [8]), 38%; in experiment [1] (at 50.0 µM), 26.5%; in experiment [2] (setting [7]) it was 22%; in experiment [2] (setting [8]), 60%; in experiment [2] (at 50.0 µM) it was 14.8%. Further, the growth inhibition in experiment [3] (setting [7]) is 16%; in experiment [3] (setting [8]) it was 64%; in experiment [3] (at 50.0 µM), 19.5%; in experiment [4] (setting [7]), 2%; in experiment [4] (setting [8]), 38%; in experiment [4] (at 50.0 µM), 59.9%. The growth inhibition in experiment [5] (setting [7]) was 16%; in experiment [5] (setting [8]), 29%; in experiment [5] (at 50.0 µM), 32.5%; in experiment [6] (setting [7]) it was 34%; in experiment [6] (setting [8]), 78% (active); in experiment [6] (at 50.0 µM), 55.8%.
